Source: PubChem BioAssay (Tox21)
Records with an inconclusive call do not appear. Entries that show only a call come without a potency. The source made the active and inactive calls. Unless noted, calls follow the shape of the dose curve; as a rule, active = well fitted curve in the direction sought with a large enough effect in the repeat runs; inconclusive = weak or mixed curves; inactive = no such curve, though single readings can be large; an effect the other way counts as inactive or inconclusive.

Columns and labels:
[1] = qHTS assay for small molecule agonists of the p53 signaling pathway (AID 651631; calls by dose curve; also: nearly all actives have a fitted effect of over 15% in size; also: potency is read from the fitted curve at half-maximal effect)
Method in brief: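 HCT-116 cells carrying a stable p53 response element–beta-lactamase reporter were plated, rested 5 h at 37 °C, then exposed to compound in DMSO for 16 h at 37 °C; reporter activity was read as FRET substrate fluorescence after 2 h at room temperature.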

[2] = qHTS assay for small molecules that induce genotoxicity in human embryonic kidney cells expressing luciferase-tagged ATAD5 (AID 651632); also: nearly all actives have a fitted effect of over 15% in size; also: potency is read from the fitted curve at half-maximal effect
Method in brief: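 Increased luciferase signal from ATAD5-tagged reporter cells indicates DNA-damage-driven ATAD5 induction. HEK293T cells are treated for 16 hr at 37C before detection with Amplite.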

[3] = qHTS assay for small molecule agonists of the p53 signaling pathway - cell viability (AID 651633; calls by dose curve; also: nearly all actives have a fitted effect of over 30% in size; also: potency is read from the fitted curve at half-maximal effect)
Method in brief: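 p53RE-bla cells were treated with compound for 16 hours at 37 C. Cytotoxicity was then measured as CellTiter-Glo luminescence after 30 min at room temperature.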

[4] = qHTS assay for small molecules that induce genotoxicity in human embryonic kidney cells expressing luciferase-tagged ATAD5 - cell viability (AID 651634; calls by dose curve; also: nearly all actives have a fitted effect of over 25% in size)
Method in brief: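 Cytotoxicity counterscreen in HEK293T cells bearing an ATAD5-luciferase reporter: live-cell protease activity measured by CellTiter-Fluor fluorescence after 15.5 hr compound exposure.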

[5] = qHTS assay for small molecule disruptors of the mitochondrial membrane potential (AID 720635); also: potency is read from the fitted curve at half-maximal effect
Method in brief: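 HepG2 cells exposed to compound 1 hr at 37C, then Mito-MPS dye 30 min. Ratio read of aggregate (540/590 nm) versus monomer (490/535 nm) fluorescence.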

[6] = qHTS assay to test for compound auto fluorescence at 590 nm (red) in HepG2 cells (AID 720674)
Method in brief: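 HepG2 cells, 2,000 per well in MEM with 10% FBS, attached overnight at 37 C, then got 23 nL compound or DMSO. After 1 hr at 37 C, 5% CO2, red fluorescence was read at 540/590 nm against Rose Bengal sodium as reference.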

[7] = qHTS assay to test for compound auto fluorescence at 535 nm (green) in HepG2 cells (AID 720675)
[8] = qHTS assay to test for compound auto fluorescence at 460 nm (blue) in HEK293 cells (AID 720678)
Method in brief: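 Blue-channel (Ex/Em 405/460 nm) intensity measured in HEK293 cultures after overnight compound exposure at 37C; signal expressed relative to triamterene. Cells plated 2,000 per well in 10% dialyzed FBS medium and allowed 4-5 hr to attach.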

[9] = qHTS assay to test for compound auto fluorescence at 590 nm (red) in HEK293 cells (AID 720679)
Method in brief: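 Red-channel autofluorescence (Ex/Em 540/590 nm; Rose Bengal sodium reference) was measured after overnight 37C, 5% CO2 exposure of attached HEK293 cells, 2,000 per well in medium with 10% dialyzed FBS.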

[10] = qHTS assay for small molecule disruptors of the mitochondrial membrane potential - cell viability (AID 720634; calls by dose curve;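 also: human HepG2 liver cancer cells; series mostly up to about 83 µM; nearly all actives have a fitted effect of over 20% in size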)
Method in brief: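 After overnight attachment at 37 C, HepG2 cells received compound or DMSO vehicle for 1 hr. Viability is then taken from ATP-driven luminescence following a 30 min room-temperature CellTiter-Glo step.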

Row | SMILES | Potency [1] | Potency [2] | Potency [3] | Potency [4] | Potency [5] | Potency [6] | Potency [7] | Potency [8] | Potency [9] | Potency [10]
1 | CN(C(=O)CO)c1c(I)c(C(=O)NCC(O)CO)c(I)c(C(=O)NCC(O)CO)c1I (stereo unspecified) | inactive | inactive | inactive | inactive | inactive | inactive | inactive | inactive | inactive | 
2 | CCCC(=O)N1CCCN(c2nc(N)c3cc(OC)c(OC)cc3n2)CC1 | inactive | inactive |  | inactive |  | inactive | inactive | inactive | inactive | inactive
3 | CC(=O)c1ccc2c(c1)N(CCCN1CCN(CCO)CC1)c1ccccc1S2 | inactive | inactive | inactive |  |  | inactive | inactive | inactive | inactive | inactive
4 | O=C(O)c1ccc(NC(=O)[C@H](Cc2ccc(O)cc2)NC(=O)c2ccccc2)cc1 | inactive | inactive |  | inactive | inactive | inactive | inactive | inactive | inactive | inactive
5 | CO[C@H]1C=CO[C@@]2(C)Oc3c(C)c(O)c4c(O)c(c5c(nc6cc(C)ccn65)c4c3C2=O)NC(=O)/C(C)=C\C=C[C@H](C)[C@H](O)[C@@H](C)[C@@H](O)[C@@H](C)[C@H](OC(C)=O)[C@@H]1C | inactive | inactive | inactive |  |  | inactive | inactive | inactive | inactive | inactive
6 | O=C1O[C@H]2[C@H](O)[C@@H]1OC(O)[C@H]2O (stereo partly specified) | inactive | inactive | inactive |  | inactive | inactive | inactive | inactive | inactive | inactive
7 | CC[C@H]1OC(=O)[C@H](C)[C@@H](O[C@H]2C[C@@](C)(OC)[C@@H](O)[C@H](C)O2)[C@H](C)[C@@H](O[C@@H]2O[C@H](C)C[C@H](N(C)C)[C@H]2O)[C@](C)(O)C[C@@H](C)[C@@H]2N[C@@H](COCCOC)O[C@@H]([C@H]2C)[C@]1(C)O | inactive | inactive | inactive | inactive |  | inactive | inactive | inactive | inactive | 
8 | CCCCC(=O)O[C@H]1CC[C@H]2[C@@H]3CCc4cc(O)ccc4[C@H]3CC[C@]12C | inactive | inactive | inactive |  | 18.8 µM (active) | inactive | inactive | inactive | inactive | 
9 | C#C[C@]1(OC(C)=O)CC[C@H]2[C@@H]3CCC4=CC(=O)CC[C@@H]4[C@H]3CC[C@@]21C | inactive | inactive | inactive |  | inactive | inactive | inactive | inactive | inactive | inactive
10 | CC(C(=O)O)c1ccc(N2Cc3ccccc3C2=O)cc1 (stereo unspecified) | inactive | 0.596 µM (active) | inactive | inactive |  | inactive |  | inactive | inactive | 
11 | O=C(NCCNCC(O)COc1ccc(O)cc1)N1CCOCC1 (stereo unspecified) | inactive | inactive | inactive | inactive | inactive | inactive | inactive | inactive | inactive | 
12 | O=P(O)(O)C(Sc1ccc(Cl)cc1)P(=O)(O)O | inactive | inactive | inactive | inactive | inactive | inactive | inactive | inactive | inactive | 
13 | CC1(S(=O)(=O)O)CC(=O)c2ccccc2C1=O (stereo unspecified) | 21.1 µM (active) | inactive | 26.6 µM (active) |  |  | inactive | inactive |  | inactive | inactive
14 | CCCC(=O)O[C@]1(C(=O)COC(C)=O)CC[C@H]2[C@@H]3C[C@H](F)C4=CC(=O)C=C[C@]4(C)[C@@]3(F)[C@@H](O)C[C@@]21C | inactive | inactive | inactive | inactive |  | inactive |  | inactive | inactive | 
15 | COC(=O)[C@@H](N)CS | inactive | inactive | inactive |  | inactive | inactive | inactive | inactive | inactive | inactive
16 | CC(C)[C@@H](N)C(=O)O | inactive | inactive | inactive |  |  | inactive | inactive | inactive | inactive | inactive
17 | CCN(CC)CCOC(=O)c1cccnc1 | inactive | inactive |  | inactive |  | inactive | inactive | inactive | inactive | inactive
18 | COC1=C(C(=O)O)N2C(=O)[C@@H](NC(=O)[C@H](N)C3=CCC=CC3)[C@H]2SC1 | inactive | inactive | inactive |  | inactive | inactive | inactive | inactive | inactive | inactive
19 | CNc1cc(OC)c(C(=O)N[C@H]2CCN(Cc3ccccc3)[C@H]2C)cc1Cl | inactive | inactive | inactive |  |  | inactive | inactive | inactive | inactive | inactive
20 | CN1c2cc(O)c(N=NC(N)=O)cc2CC1S(=O)(=O)O (stereo unspecified) | inactive | inactive | inactive |  |  | inactive | inactive | inactive | inactive | inactive
21 | CCCOc1ccc2nc(NC(=O)OC)sc2c1 | 1.5 µM (active) | 1.88 µM (active) | inactive |  | 7.5 µM (active) | inactive | inactive | inactive |  | inactive
22 | CN1C(=O)CN2CCc3ccccc3C2c2cc(Cl)ccc21 (stereo unspecified) | 29.8 µM (active) | inactive |  | inactive | inactive | inactive | inactive | inactive |  | inactive
